From PubChem BioAssay (EPA / NIEHS)
Results filed as inconclusive are left out. Some compounds were tested as several samples or in several runs, with calls that do not always agree. The source made the active and inactive calls. The calls were made as follows, unless noted: active = hit-call score of the fitted dose curve at least 0.9, where 1 is the maximum; inactive = score below 0.9.

How the values were obtained:
[1] = target: Estrogen-related receptor gamma (Homo sapiens) (UniProt P62508); assay: ATG_ERRg_TRANS: Attagene TRANS-FACTORIAL HepG2 Assay for human Estrogen-Related Receptor gamma (ERRg) (AID 2282977; active = hit-call score of the fitted dose curve at least 0.9, where 1 is the maximum;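 also: hits increase reporter signal over DMSO so potencies reflect activators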); conditions: HepG2 Attagene TRANS reporter, ERRg transactivation
Method in brief: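 HepG2 cells transiently transfected with multiplexed GAL4-UAS reporter units driven by chimeric NR-Gal4 proteins; 24 h exposure. Reporter mRNA quantified by RT-PCR, fluorescent labelling, HpaI digestion and capillary electrophoresis; gain of signal vs DMSO.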

[2] = target: Oxysterols receptor LXR-alpha (Homo sapiens) (UniProt Q13133); assay: ATG_LXRa_TRANS: Attagene TRANS-FACTORIAL HepG2 Assay for human Liver X Receptor alpha (LXRa) (AID 2282980; active = hit-call score of the fitted dose curve at least 0.9, where 1 is the maximum); conditions: HepG2 Attagene TRANS reporter, LXRa transactivation
Method in brief: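 In this multiplexed TRANS system, compounds act on HepG2 cells carrying GAL4-UAS reporter units and a receptor-GAL4 fusion for 24 h. Induced reporter RNA is amplified, fluorescently labelled and sized by capillary electrophoresis, with DMSO as baseline.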

[3] = target: Oxysterols receptor LXR-beta (Homo sapiens) (UniProt P55055); assay: ATG_LXRb_TRANS: Attagene TRANS-FACTORIAL HepG2 Assay for human Liver X Receptor beta (LXRb) (AID 2282981; active = hit-call score of the fitted dose curve at least 0.9, where 1 is the maximum); conditions: HepG2 Attagene TRANS GAL4-LXRb reporter, mRNA
Method in brief: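 Transient transfection HepG2 (multiplexed RTUs, GAL4-UAS); NR-Gal4 chimera; 24 h exposure; RNA → RT-PCR → 6-FAM primer extension → HpaI → CE; increase vs DMSO.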

[4] = target: Hepatocyte nuclear factor 4-alpha (Homo sapiens) (UniProt P41235); assay: ATG_HNF4a_TRANS: Attagene TRANS-FACTORIAL HepG2 Assay for human Hepatocyte Nuclear Factor 4 alpha (HNF4a) (AID 2282982; active = hit-call score of the fitted dose curve at least 0.9, where 1 is the maximum); conditions: HepG2 HNF4a transactivation reporter, mRNA readout
Method in brief: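 Readout is fluorescent reporter-transcript fragments resolved by capillary electrophoresis after RT-PCR from HepG2 cells dosed for 24 h. Cells carried transfected GAL4-UAS reporter constructs measuring exogenous NR-GAL4 chimera activity; DMSO served as baseline.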

[5] = ATG_M_32_TRANS: Attagene TRANS-FACTORIAL HepG2 Assay for M32 Transcription Factor (Internal Marker) (AID 2282984; active = hit-call score of the fitted dose curve at least 0.9, where 1 is the maximum;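 also: transcript level of a background control reporter unit measured by RT-PCR and capillary electrophoresis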); conditions: HepG2 Attagene TRANS M32 internal marker reporter
Method in brief: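 Measures reporter mRNA induction in human HepG2 liver cells after 24 h chemical treatment. Transcripts from transiently transfected GAL4-UAS reporter units are amplified, fluorescently labelled and sized by capillary electrophoresis; gain of signal relative to DMSO.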

[6] = target: Transcriptional activator Myb (Homo sapiens) (UniProt P10242); assay: ATG_Myb_CIS: Attagene CIS-FACTORIAL HepG2 Assay for human Myeloblastosis (Myb) Proto-Oncogene Transcription Factor (AID 2282986); conditions: HepG2 Attagene CIS-FACTORIAL Myb reporter transcription; actives raise or lower the signal
Method in brief: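 Using HepG2 liver cells bearing transiently transfected cis-promoter reporter constructs, the assay measures induction or loss of reporter mRNA after 24 hours of dosing. Detection used fluorescently labeled RT-PCR products separated by capillary electrophoresis.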

[7] = target: Nuclear respiratory factor 1 (Homo sapiens) (UniProt Q16656); assay: ATG_NRF1_CIS: Attagene CIS-FACTORIAL HepG2 Assay for human Nuclear Respiratory Factor 1 (NRF1) Orphan Gene (AID 2282987); conditions: HepG2 NRF1 cis-element reporter, Attagene multiplex; actives raise or lower the signal
Method in brief: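 Reporter mRNA induction or loss in HepG2 cells after 24 h dosing; cis-regulated reporter constructs report endogenous transcription-factor activity. Quantified by RT-PCR/capillary electrophoresis fluorescence, DMSO-referenced.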

[8] = ATG_NFI_CIS: Attagene CIS-FACTORIAL HepG2 Assay for human Nuclear Factor I (NFI) (AID 2282989); conditions: HepG2 cis-regulatory reporter, NFI response element transcription; actives raise or lower the signal
Method in brief: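 Transfected HepG2 liver cells, exposed 24 h, supplied total RNA for oligo(dT) reverse transcription and reporter-specific PCR. Labelled, HpaI-cut fragments were sized by capillary electrophoresis; DMSO set the baseline for bidirectional fitting.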

[9] = target: Myc proto-oncogene protein (Homo sapiens) (UniProt P01106); assay: ATG_Myc_CIS: Attagene CIS-FACTORIAL HepG2 Assay for human Myelocytomatosis (Myc) Proto-Oncogene Transcription Factor (AID 2282990); conditions: HepG2, Attagene cis-reporter transcription factor activity; actives raise or lower the signal
Method in brief: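 Cells of the HepG2 human liver line bear multiple cis-driven reporter transcription units. Reporter mRNA after 24 h exposure is reverse-transcribed, amplified, labelled and resolved by capillary electrophoresis, with gain- or loss-of-signal fitting relative to DMSO.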

[10] = ATG_NF_kB_CIS: Attagene CIS-FACTORIAL HepG2 Assay for human Nuclear Factor Kappa B (NF-kB) (AID 2282991); conditions: HepG2 Attagene cis-factorial NF-kB reporter mRNA; actives raise or lower the signal
Method in brief: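 DMSO served as negative control and baseline for bidirectional curve fitting. Transiently transfected HepG2 cells were dosed for 24 h, then reporter transcripts were measured by RT-PCR with capillary electrophoresis detection.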

[11] = ATG_NRF2_ARE_CIS: Attagene CIS-FACTORIAL HepG2 Assay for human Nuclear Factor Erythroid 2 Related Factor 2 (NFR2) response to Antioxidant Response Elements (ARE) (AID 2282992); conditions: HepG2 Attagene ARE/NRF2 reporter, transcription factor activity; actives raise or lower the signal;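 as to AC50: reporter mRNA level measured by RT-PCR and capillary electrophoresis fluorescence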
Method in brief: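 Cis-factorial assay: transfected HepG2 reporter library, 24 h dosing, mRNA readout via RT-PCR/CE; DMSO-referenced bidirectional analysis.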

[12] = ATG_Oct_MLP_CIS: Attagene CIS-FACTORIAL HepG2 Assay for human Octamer-Binding Transcription Factor (Oct) (AID 2282993); conditions: HepG2 Attagene cis-factorial Oct reporter, mRNA; actives raise or lower the signal
Method in brief: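 Using HepG2 cells bearing transfected cis-reporter constructs, mRNA induction was read after 24 h by fluorescent RT-PCR and capillary electrophoresis, with DMSO defining baseline for gain- or loss-of-signal fits.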

[13] = target: Cellular tumor antigen p53 (Homo sapiens) (UniProt P04637); assay: ATG_p53_CIS: Attagene CIS-FACTORIAL HepG2 Assay for human p53 Transcription Factor (AID 2282994); conditions: HepG2 p53 cis-element reporter, Attagene mRNA; actives raise or lower the signal
Method in brief: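 Using HepG2 hepatoma cells carrying cis-acting multiplexed reporters, mRNA induction is detected after a 24 h exposure. Gain- and loss-of-signal responses are fitted relative to DMSO-treated cells.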

[14] = target: Glucocorticoid receptor (Homo sapiens) (UniProt P04150); assay: ATG_GR_TRANS: Attagene TRANS-FACTORIAL HepG2 Assay for human Glucocorticoid Receptor (GR) (AID 2282978; active = hit-call score of the fitted dose curve at least 0.9, where 1 is the maximum;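 also: activators score as hits since higher reporter transcript over DMSO is fitted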); conditions: HepG2 Attagene TRANS GR reporter, mRNA transcription
Method in brief: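 Transiently transfected HepG2 cells express chimeric NR-GAL4 proteins acting on GAL4-UAS reporter units. Compounds are applied for 24 h. mRNA induction over DMSO is measured by capillary electrophoresis.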

[15] = target: Bile acid receptor (Homo sapiens) (UniProt Q96RI1); assay: ATG_FXR_TRANS: Attagene TRANS-FACTORIAL HepG2 Assay for Farnesoid X Receptor (FXR) (AID 2282979; active = hit-call score of the fitted dose curve at least 0.9, where 1 is the maximum;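 also: hits raise reporter mRNA above DMSO so AC50 marks FXR activation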); conditions: HepG2 Attagene TRANS FXR-GAL4 reporter transcription
Method in brief: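 After 24 h chemical treatment of transfected HepG2 cells, GAL4-UAS reporter transcripts driven by an exogenous FXR-GAL4 fusion were measured by RT-PCR and capillary electrophoresis. Increases over DMSO were fitted.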

[16] = ATG_M_06_TRANS: Attagene TRANS-FACTORIAL HepG2 Assay for M06 Transcription Factor (Internal Marker) (AID 2282983; active = hit-call score of the fitted dose curve at least 0.9, where 1 is the maximum;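 also: reporter transcript level by RT-PCR then capillary electrophoresis fluorescence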); conditions: HepG2 Attagene TRANS M06 internal marker reporter
Method in brief: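 Internal-marker background readout from a multiplexed TRANS reporter system in HepG2; 24 h dosing; mRNA induction quantified by RT-PCR plus capillary electrophoresis fluorescence; DMSO as negative control and baseline.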

[17] = BSK_3C_TissueFactor: BioMAP Diversity Plus: 3C Assay for Tissue Factor Biomarker Activity (AID 2282997); conditions: BioMAP 3C HUVEC, tissue factor biomarker readout; actives raise or lower the signal
Method in brief: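 Endothelial monolayers (human umbilical vein, primary) are dosed, incubated 24 h, and assayed for Tissue Factor by ELISA; DMSO serves as negative control for bidirectional fitting.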

[18] = BSK_3C_uPAR: BioMAP Diversity Plus: 3C Assay for Urokinase-type plasminogen activator receptor (uPAR) Biomarker Activity (AID 2282998); conditions: BioMAP 3C HUVEC, uPAR biomarker ELISA; actives raise or lower the signal
Method in brief: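 In this endothelial cell-based assay, human umbilical vein primary cells were treated with chemicals and harvested at 24 h. uPAR was quantified using ELISA, with gains or losses fitted relative to DMSO controls.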

[19] = BSK_3C_VCAM1: BioMAP Diversity Plus: 3C Assay for Vascular cell adhesion molecule 1 (VCAM1) Biomarker Activity (AID 2282999); conditions: BioMAP 3C HUVEC, VCAM1 ELISA, cytokine-stimulated; actives raise or lower the signal
Method in brief: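 Endothelial cells from human umbilical vein are treated with test chemical. At 24 h, VCAM-1 is measured by ELISA, and responses in either direction are fitted relative to DMSO.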

[20] = target: Nuclear receptor subfamily 4 group A member 2 (Homo sapiens) (UniProt P43354); assay: ATG_NURR1_TRANS: Attagene TRANS-FACTORIAL HepG2 Assay for human Nuclear Receptor Related Protein 1 (NURR1) (AID 2282985; active = hit-call score of the fitted dose curve at least 0.9, where 1 is the maximum); conditions: HepG2 Attagene TRANS reporter, mRNA readout
Method in brief: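 Transient transfection of HepG2, human liver cells, with multiple GAL4-UAS reporter transcription units. Cells dosed 24 h, RNA isolated, reverse-transcribed, PCR-amplified, FAM-labelled, HpaI-digested, sized by capillary electrophoresis. DMSO served as negative control.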

Measured: AC50

Chain of Glucocorticoid receptor (Homo sapiens) (P04150 whole entry, looked up, the tested form may be a part): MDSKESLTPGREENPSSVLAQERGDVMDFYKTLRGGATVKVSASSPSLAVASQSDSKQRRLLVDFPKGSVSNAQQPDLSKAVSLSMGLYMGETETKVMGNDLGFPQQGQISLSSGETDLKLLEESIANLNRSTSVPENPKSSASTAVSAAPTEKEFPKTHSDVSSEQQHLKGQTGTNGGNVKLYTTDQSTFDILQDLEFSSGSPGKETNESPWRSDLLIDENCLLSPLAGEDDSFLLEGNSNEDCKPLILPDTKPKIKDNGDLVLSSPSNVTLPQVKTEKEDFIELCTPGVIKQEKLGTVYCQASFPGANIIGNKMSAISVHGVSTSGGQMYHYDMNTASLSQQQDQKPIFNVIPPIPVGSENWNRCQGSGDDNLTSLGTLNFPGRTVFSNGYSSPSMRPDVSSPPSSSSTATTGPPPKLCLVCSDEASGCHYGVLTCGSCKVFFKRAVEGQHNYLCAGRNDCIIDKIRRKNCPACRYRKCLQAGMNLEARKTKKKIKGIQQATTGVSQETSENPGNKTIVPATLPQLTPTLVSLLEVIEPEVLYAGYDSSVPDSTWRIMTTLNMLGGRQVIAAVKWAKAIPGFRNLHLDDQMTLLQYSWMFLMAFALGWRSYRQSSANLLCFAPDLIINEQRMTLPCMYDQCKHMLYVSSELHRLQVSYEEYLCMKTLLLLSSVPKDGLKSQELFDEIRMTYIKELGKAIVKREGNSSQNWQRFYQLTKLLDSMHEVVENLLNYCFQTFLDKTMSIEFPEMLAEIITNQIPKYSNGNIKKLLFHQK
Chain of Estrogen-related receptor gamma (Homo sapiens) (P62508 whole entry, looked up, the tested form may be a part): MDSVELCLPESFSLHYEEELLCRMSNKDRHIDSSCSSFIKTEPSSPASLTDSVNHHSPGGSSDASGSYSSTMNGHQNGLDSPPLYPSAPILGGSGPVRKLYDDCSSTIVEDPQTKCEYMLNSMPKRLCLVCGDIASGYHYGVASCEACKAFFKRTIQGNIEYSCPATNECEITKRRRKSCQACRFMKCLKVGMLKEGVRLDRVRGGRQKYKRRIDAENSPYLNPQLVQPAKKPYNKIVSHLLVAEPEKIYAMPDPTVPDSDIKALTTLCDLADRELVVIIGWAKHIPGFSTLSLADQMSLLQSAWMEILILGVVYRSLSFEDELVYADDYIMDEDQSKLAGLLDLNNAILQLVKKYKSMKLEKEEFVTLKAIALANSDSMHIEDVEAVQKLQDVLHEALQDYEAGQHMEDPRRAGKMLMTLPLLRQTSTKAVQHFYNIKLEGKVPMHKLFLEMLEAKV
Chain of Nuclear respiratory factor 1 (Homo sapiens) (Q16656 whole entry, looked up): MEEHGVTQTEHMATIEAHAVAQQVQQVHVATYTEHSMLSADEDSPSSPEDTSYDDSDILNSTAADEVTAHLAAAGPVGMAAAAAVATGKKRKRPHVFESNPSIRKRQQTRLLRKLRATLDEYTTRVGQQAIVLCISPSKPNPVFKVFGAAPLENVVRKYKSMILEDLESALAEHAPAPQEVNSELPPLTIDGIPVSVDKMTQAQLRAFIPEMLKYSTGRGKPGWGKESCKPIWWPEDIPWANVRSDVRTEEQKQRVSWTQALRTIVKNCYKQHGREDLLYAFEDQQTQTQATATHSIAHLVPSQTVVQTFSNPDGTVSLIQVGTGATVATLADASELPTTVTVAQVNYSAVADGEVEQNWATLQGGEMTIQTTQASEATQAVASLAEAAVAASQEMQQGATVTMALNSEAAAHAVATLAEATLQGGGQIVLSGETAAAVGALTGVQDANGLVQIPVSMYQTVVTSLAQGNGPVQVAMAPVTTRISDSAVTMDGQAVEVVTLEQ
Chain of Cellular tumor antigen p53 (Homo sapiens) (P04637 whole entry, looked up): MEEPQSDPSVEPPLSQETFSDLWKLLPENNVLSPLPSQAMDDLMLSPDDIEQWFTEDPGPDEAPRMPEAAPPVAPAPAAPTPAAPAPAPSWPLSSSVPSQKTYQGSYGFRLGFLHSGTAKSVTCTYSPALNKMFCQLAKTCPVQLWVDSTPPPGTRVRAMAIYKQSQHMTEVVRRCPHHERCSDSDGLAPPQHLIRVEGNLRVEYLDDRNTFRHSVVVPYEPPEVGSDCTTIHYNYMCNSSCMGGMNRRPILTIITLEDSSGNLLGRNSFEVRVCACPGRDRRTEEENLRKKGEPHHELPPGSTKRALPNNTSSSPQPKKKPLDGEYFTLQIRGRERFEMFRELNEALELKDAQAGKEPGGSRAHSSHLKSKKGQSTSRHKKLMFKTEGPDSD
Chain of Transcriptional activator Myb (Homo sapiens) (P10242 whole entry, looked up): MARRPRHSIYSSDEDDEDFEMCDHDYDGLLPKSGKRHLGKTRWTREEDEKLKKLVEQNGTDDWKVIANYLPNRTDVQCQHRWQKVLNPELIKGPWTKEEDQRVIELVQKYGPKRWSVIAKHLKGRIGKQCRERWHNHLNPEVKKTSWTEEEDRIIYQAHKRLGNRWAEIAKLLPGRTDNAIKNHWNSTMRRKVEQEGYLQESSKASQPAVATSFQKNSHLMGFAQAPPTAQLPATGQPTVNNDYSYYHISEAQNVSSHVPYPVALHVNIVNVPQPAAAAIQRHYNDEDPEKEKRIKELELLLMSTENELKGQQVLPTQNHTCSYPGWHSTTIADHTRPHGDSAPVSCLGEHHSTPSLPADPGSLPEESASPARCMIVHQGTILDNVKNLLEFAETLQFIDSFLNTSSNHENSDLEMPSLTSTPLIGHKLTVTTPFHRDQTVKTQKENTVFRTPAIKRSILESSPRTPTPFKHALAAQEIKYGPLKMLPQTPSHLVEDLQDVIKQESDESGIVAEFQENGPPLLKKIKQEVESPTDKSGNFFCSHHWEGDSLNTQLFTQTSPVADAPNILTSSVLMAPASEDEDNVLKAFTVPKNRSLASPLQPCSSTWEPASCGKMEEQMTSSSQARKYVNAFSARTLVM
Chain of Bile acid receptor (Homo sapiens) (Q96RI1 whole entry, looked up, the tested form may be a part): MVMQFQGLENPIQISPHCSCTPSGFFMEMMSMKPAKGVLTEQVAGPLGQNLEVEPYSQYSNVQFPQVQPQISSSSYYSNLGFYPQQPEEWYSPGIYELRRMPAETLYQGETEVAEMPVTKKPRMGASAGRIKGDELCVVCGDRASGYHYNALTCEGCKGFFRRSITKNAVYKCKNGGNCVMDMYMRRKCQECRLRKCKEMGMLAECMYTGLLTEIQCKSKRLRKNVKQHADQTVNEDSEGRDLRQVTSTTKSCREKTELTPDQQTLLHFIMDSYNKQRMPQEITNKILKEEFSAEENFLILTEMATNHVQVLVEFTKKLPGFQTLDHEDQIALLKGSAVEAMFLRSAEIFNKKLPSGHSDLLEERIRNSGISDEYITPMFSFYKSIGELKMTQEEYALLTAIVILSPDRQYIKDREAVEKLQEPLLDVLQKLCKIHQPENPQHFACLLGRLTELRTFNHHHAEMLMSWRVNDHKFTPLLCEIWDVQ
Chain of Hepatocyte nuclear factor 4-alpha (Homo sapiens) (P41235 whole entry, looked up, the tested form may be a part): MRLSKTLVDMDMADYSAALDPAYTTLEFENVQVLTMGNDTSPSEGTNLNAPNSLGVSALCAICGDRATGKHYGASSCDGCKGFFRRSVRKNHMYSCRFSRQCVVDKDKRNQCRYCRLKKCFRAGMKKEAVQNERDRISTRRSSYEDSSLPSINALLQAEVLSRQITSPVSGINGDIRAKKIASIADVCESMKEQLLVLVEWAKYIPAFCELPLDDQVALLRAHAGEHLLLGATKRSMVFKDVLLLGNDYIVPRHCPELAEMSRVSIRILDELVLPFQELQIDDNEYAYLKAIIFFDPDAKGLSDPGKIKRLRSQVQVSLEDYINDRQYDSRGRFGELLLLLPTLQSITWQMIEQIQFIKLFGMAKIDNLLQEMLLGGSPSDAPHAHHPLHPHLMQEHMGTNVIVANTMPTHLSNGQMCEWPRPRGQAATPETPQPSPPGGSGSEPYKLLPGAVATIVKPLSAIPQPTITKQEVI
Chain of Nuclear receptor subfamily 4 group A member 2 (Homo sapiens) (P43354 whole entry, looked up, the tested form may be a part): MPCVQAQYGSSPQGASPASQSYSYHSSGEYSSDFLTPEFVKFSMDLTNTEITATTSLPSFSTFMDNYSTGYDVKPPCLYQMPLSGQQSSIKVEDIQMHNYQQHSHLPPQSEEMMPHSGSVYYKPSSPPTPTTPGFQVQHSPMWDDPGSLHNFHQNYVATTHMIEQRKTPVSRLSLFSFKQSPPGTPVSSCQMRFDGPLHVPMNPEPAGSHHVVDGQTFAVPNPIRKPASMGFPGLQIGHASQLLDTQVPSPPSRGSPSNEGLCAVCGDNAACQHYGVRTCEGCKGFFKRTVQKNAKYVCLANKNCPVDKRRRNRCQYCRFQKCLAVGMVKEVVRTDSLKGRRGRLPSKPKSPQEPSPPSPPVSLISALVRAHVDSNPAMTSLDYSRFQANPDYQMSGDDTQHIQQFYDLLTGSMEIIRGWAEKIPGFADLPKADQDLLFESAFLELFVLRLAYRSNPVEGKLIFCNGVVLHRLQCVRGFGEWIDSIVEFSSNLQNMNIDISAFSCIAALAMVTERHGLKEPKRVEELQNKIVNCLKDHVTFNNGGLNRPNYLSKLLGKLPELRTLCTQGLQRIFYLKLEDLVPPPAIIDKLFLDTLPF
Chain of Oxysterols receptor LXR-alpha (Homo sapiens) (Q13133 whole entry, looked up, the tested form may be a part): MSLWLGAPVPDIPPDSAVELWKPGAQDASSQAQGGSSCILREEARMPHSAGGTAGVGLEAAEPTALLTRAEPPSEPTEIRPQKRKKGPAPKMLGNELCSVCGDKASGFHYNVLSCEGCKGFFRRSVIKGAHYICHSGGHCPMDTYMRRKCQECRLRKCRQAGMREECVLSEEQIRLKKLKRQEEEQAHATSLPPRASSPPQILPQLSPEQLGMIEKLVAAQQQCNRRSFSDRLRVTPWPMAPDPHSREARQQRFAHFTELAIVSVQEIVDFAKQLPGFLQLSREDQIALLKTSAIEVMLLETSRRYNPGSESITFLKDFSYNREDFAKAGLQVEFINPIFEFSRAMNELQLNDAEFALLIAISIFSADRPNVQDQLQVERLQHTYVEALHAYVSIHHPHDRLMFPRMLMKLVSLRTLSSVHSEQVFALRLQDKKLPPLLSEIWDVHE

CNC(=O)Oc1ccc(N(C)C)c(C)c1
not listed: [14] | [15] | [16] | [17] | [18] | [19] | [20]
inactive: all other assays above

CCCCC(CC)COC(=O)c1c(Br)c(Br)c(Br)c(Br)c1C(=O)OCC(CC)CCCC (configuration not stated)
active: [14] 14.1 µM
not listed: [1] | [4] | [5] | [20]
inactive: all other assays above

CN(C)C(=O)Cl
not listed: [2] | [4] | [13] | [14] | [15] | [20]
inactive: all other assays above

N#Cc1c(-c2ccc(Cl)cc2)[nH]c(C(F)(F)F)c1Br
active: [12] 0.0675 µM | [17] 20 µM | [19] 6.03 µM
not listed: [2] | [3] | [5] | [11] | [16] | [18]
inactive: all other assays above

Nc1ccc2ccccc2c1
not listed: [2] | [4] | [10] | [11] | [14] | [15] | [18] | [20]
inactive: all other assays above

O=S(=O)(F)C(F)(F)C(F)(F)C(F)(F)C(F)(F)C(F)(F)C(F)(F)C(F)(F)C(F)(F)F
active: [11] 63.6 µM
inactive: [1] | [14] | [2] | [3] | [4] | [16] | [5] | [20] | [6] | [7] | [8] | [9] | [10] | [11] | [12] | [13] | [17] | [19]

Cc1ccc2c(c1N)C(=O)c1ccccc1C2=O
active: [10] 25.4 µM | [11] 42.4 µM | [17] 20 µM | [18] 3.89 µM
not listed: [3] | [14] | [16]
inactive: all other assays above

COP(=O)(CCC(=O)NCO)OC
not listed: [3] | [5] | [18]
inactive: all other assays above
